# Only some compounds are listed: those with a hit (about 0.86% of all), similar ones and a draw of the others.
# GLS inh = qHTS for Inhibitors of Glutaminase (GLS); Potency, µM (top dose mostly 45.5 µM), hits mostly inhibitors; GLS enzymatic activity, qHTS titration; 410,000 compounds, 0.21% hits; Glutaminase kidney isoform, mitochondrial (Homo sapiens), O94925; AID 624170, 2012
#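 hKGA; 45 mM KH2PO4 pH 8.2 + 0.02% Tween-20; cpd via pin tool; 1 mM Gln soln; GluOx/HRP/Amplex Red; RT 30 min; fluor. t0 & final.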
# APE1 inh = qHTS Assay for Inhibitors of the Human Apurinic/apyrimidinic Endonuclease 1 (APE1); DNA repair nuclease/redox regulator APEX1 (Homo sapiens), P27695; recombinant APE1, TAMRA/BHQ-2 abasic DNA cleavage fluorescence; Potency, µM (top dose mostly 65.8 µM), actives largely listed as inhibitors; 350,000 compounds, 0.35% hits; AID 2517, 2012; note: nearly all actives have a fitted effect of over 55% in size
# Target sequence (P27695 whole entry, looked up): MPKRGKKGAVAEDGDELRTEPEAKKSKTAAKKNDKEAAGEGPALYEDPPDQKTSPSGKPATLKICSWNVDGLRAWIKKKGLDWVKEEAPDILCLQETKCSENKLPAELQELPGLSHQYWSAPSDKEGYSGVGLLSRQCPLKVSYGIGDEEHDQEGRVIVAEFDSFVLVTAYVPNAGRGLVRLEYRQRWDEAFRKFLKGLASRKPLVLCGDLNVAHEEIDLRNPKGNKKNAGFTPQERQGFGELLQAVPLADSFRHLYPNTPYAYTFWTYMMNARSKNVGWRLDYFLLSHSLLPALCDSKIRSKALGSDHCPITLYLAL
#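 Step 1: APE1 (0.75 nM) with compound, 15 min RT. Step 2: add 50 nM fluorophore/quencher THF duplex. Step 3: three fluorescence reads 60 s apart (525/598 nm); read 3 minus read 1 = reaction progress.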
# BLM inh = qHTS Assay for Inhibitors of Bloom's syndrome helicase (BLM). RecQ-like DNA helicase BLM (Homo sapiens), P54132. recombinant BLM DNA unwinding, fluorescence dequenching. Potency, µM (highest dose often 56.1 µM), hits mostly inhibitors. 350,000 compounds, 0.2% hits; note: nearly all actives have a fitted effect of over 35% in size
# FEN1 inhibitor = qHTS Assay for the Inhibitors of Human Flap endonuclease 1 (FEN1); P39748; Recombinant FEN1 flap cleavage, fluorescence, 15 min; Potency, µM (series often up to 114 µM), actives largely listed as inhibitors; 390,000 compounds, 0.35% hits; AID 588795, 2011; note: nearly all actives have a fitted effect of over 65% in size
#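 Nuclease activity of 10 nM FEN1 was measured after 15 min of room-temperature exposure to titrated compounds, by adding 50 nM flap substrate and reading plates at 0 and 15 min.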
# RECQ1 inh-1 = qHTS Assay for Inhibitors of RecQ-Like Dna Helicase 1 (RECQ1); Potency, µM (titrated, usually from 57.3 µM), actives largely listed as inhibitors; AID 2549, 2010; ATP-dependent DNA helicase Q1 (Homo sapiens), P46063; 240,000 compounds, 0.54% hits; RECQ1 DNA unwinding, red fluorescence kinetic read; note: nearly all actives have a fitted effect of over 30% in size
#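 RECQ1T1 50 nM; forked duplex (20 bp + 30-nt ss tails) 200 nM, ATP 2 mM final; pH 8.0, 2 mM MgCl2, 2.5 ug/ml poly(dI-dC); 15 min compound preincubation; discontinuous kinetic read over 2 h at RT.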
# Tb PGK inh = qHTS Assay to Find Inhibitors of Phosphoglycerate Kinase | AID 602233, 2012 | 380,000 compounds, 0.043% hits | PGK/GAPDH coupled, Kinase-Glo luminescence, 60 min | Potency, µM (highest dose often 57.5 µM), actives largely listed as inhibitors; note: nearly all actives have a fitted effect of over 60% in size
# Target sequence (P07378 whole entry, looked up): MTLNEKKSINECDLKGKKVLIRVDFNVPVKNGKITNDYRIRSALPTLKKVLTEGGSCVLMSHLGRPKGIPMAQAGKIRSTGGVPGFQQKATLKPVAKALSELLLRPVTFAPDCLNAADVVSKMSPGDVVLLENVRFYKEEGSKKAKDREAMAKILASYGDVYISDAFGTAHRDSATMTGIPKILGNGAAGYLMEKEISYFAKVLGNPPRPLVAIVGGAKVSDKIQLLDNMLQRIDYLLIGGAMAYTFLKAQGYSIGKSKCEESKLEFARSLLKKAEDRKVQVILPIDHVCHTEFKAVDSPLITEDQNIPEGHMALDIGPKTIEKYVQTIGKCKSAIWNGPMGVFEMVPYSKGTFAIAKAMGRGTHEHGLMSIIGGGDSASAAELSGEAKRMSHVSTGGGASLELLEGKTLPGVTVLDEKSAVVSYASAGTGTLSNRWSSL
#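 Recombinant glycosomal PGK reaction used 1,3-bisphosphoglycerate generated in-well by GAPDH (100nM final) in 100mM TEA pH 7.6, 5mM MgCl2, 0.01% Tween-20. After 60 minutes at room temperature, ATP was read by Kinase-Glo Plus luminescence end-point.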
# RECQ1 inh conf = Confirmation qHTS Assay for Inhibitors of RecQ-Like Dna Helicase 1 (RECQ1). shares compounds with RECQ1 inh-1. RECQ1 helicase DNA unwinding, fluorescence. 610 compounds, 28% hits. Potency, µM (doses to about 229 µM), most hits filed as inhibitors; note: nearly all actives have a fitted effect of over 45% in size
# RECQ1 ADP FP = Counterscreen for RECQ1 Inhibitors: ADP Fluorescence Polarization Displacement Assay | shares compounds with RECQ1 inh-1 | ADP fluorescence polarization displacement counterscreen | Potency, µM (series often up to 228 µM), actives largely listed as inhibitors | 530 compounds, 27% hits | AID 2711, 2010; note: nearly all actives have a fitted effect of over 45% in size
# RECQ1 inh-2 = Confirmation qHTS Assay for Inhibitors of RecQ-Like Dna Helicase 1 (RECQ1) - Round 2 Cherry Picks; shares compounds with RECQ1 inh-1; recombinant RECQ1 DNA unwinding, red fluorescence; Potency, µM (top dose mostly 119 µM), hits mostly inhibitors; 1,100 compounds, 15% hits; note: nearly all actives have a fitted effect of over 50% in size
# Hits are given with their value; i = inactive; ? = inconclusive; nt = not tested or not shown; [ ] = another dose, or the depositor's remark. Calls come from the whole dose curve; as a rule, active = well fitted curve in the direction sought with a large enough effect; inconclusive = small, poorly fitted or top-dose-only effect, or another doubt; inactive = no such curve, though single readings can be large; an effect the other way counts as inactive or inconclusive.
SMILES,GLS inh,APE1 inh,BLM inh,FEN1 inhibitor,RECQ1 inh-1,Tb PGK inh,RECQ1 inh-2,others
COc1ccc(C(=O)NCc2ccc3c(c2)cc(C)n3C)cc1,i,?,i,i,?,i,i,
C=CCN1C(=O)CS/C1=N\S(=O)(=O)c1ccc(Cl)cc1,i,i,i,i,?,i,i,
CCCCCCCC/C=C\CCCCCCCC(=O)OC[C@@H](O)COP(=O)(O)O,nt,i,i,nt,i,nt,nt,
O=C(Nc1ccc(-n2nncc2-c2ccco2)cc1)c1cc2ccccc2oc1=O,i,?,i,i,6.3µM,i,?,RECQ1 inh conf=4.5µM;RECQ1 ADP FP=i
COc1cc(OC)c(OC)cc1/C=c1\[nH]c(=O)/c(=C/c2cc(OC)c(OC)cc2OC)[nH]c1=O,nt,nt,nt,i,nt,nt,nt,
CN(CC(=O)O)c1ccc(/C=C/c2ccnc3ccccc23)cc1,nt,nt,nt,i,nt,nt,nt,
COc1ccc(/C=C(\NC(=O)c2ccc(OC)cc2)C(=O)NC(CCSC)C(=O)O)cc1 (stereo unspecified),i,i,i,i,i,i,nt,RECQ1 inh conf=i;RECQ1 ADP FP=i
CSc1ccc(/C=C(/Sc2nnc(-c3ccccc3)o2)C(=O)O)cc1,i,i,i,i,i,i,nt,RECQ1 inh conf=i;RECQ1 ADP FP=i
CN(C)c1ccc(C=C2c3ccccc3-c3ccccc32)cc1,nt,nt,nt,i,nt,nt,nt,
CCN(CC)S(=O)(=O)c1ccc(C(=O)NCc2n[nH]c(=S)n2-c2ccc(Cl)c(Cl)c2)cc1,?,i,i,i,i,i,nt,RECQ1 inh conf=i;RECQ1 ADP FP=i
COC1=C(Nc2ccc(C)cc2)C(=O)c2ccccc2C1=O,i,?,i,i,?,i,i,
CC(=O)OCC(CO)OC(C)=O (stereo unspecified) (tested in a mixture with another compound),nt,i,i,nt,i,nt,nt,
C=CCOc1ccccc1/C=c1\sc2nc(=O)c(C)nn2c1=O,i,?,i,i,?,i,?,
CC(=O)Nc1c(S(=O)(=O)c2ccccc2)c2nc3ccccc3nc2n1Cc1ccccc1,i,i,i,i,i,i,nt,
C(=C\c1ccco1)/c1ccc2ccccc2n1,i,?,?,i,8.9µM,i,i,RECQ1 inh conf=?;RECQ1 ADP FP=45µM
Cc1cc2cc(C(c3nnnn3Cc3ccccc3)N3CCc4ccccc43)c(=O)[nH]c2cc1C (stereo unspecified),i,i,i,i,i,i,nt,
COc1cc(C(=O)N/N=C/c2ccc3c(c2)c2ccccc2n3C)ccc1O,i,i,i,i,nt,i,nt,
Cc1ccc(C(=O)OCc2nc3ccsc3c(=O)[nH]2)o1,i,i,nt,i,nt,i,nt,
Cc1ccc(S(=O)(=O)N(C)C)cc1NC(=O)COC(=O)c1n[nH]c(=O)c2ccccc12,i,i,i,i,i,i,nt,RECQ1 inh conf=i;RECQ1 ADP FP=?
O=[N+]([O-])c1cc(S(=O)(=O)C(F)(F)F)ccc1N1CCN(c2ccccc2)CC1,i,i,i,i,?,i,i,
CC(C)c1cnc2c(c1SCC(=O)N1CCCCC1)c(=O)n(C)c(=O)n2C,i,nt,i,i,nt,i,nt,
Cc1[nH]c(=O)c(C(=O)/C=C/c2ccccc2F)c2c1CCCC2,i,i,i,i,32µM,i,?,
O=C(Nc1ccccc1)N1CCC(c2nc(-c3ccc(S(=O)(=O)N4CCOCC4)cc3)no2)CC1,i,i,i,i,i,i,nt,RECQ1 inh conf=i;RECQ1 ADP FP=i
COc1cccc(-c2coc3c(C)c4oc(=O)c(CCC(=O)O)c(C)c4cc23)c1,?,i,i,?,i,i,nt,
O=C(CC(C(=O)O)P(=O)(c1ccccc1)c1ccccc1)c1ccc(Br)cc1 (stereo unspecified),i,i,i,i,i,i,nt,RECQ1 inh conf=i;RECQ1 ADP FP=i
SMILES,GLS inh,APE1 inh,BLM inh,FEN1 inhibitor,RECQ1 inh-1,Tb PGK inh,RECQ1 inh-2,others
CC(=O)OC1CCC2C3CCc4cc(O)ccc4C3CCC12C (stereo unspecified),i,nt,i,i,16µM,i,nt,RECQ1 inh conf=i;RECQ1 ADP FP=8.9µM
CC(CC(c1ccccc1)c1ccccc1)NC(C)(C)C (stereo unspecified),i,nt,nt,nt,nt,nt,nt,
C/C(=C\C(=O)OCCCCCCCCC(=O)O)C[C@@H]1OCC(C[C@H]2O[C@H]2[C@@H](C)[C@H](C)O)[C@@H](O)[C@H]1O (stereo partly specified),nt,i,i,nt,i,nt,nt,
Cc1ccc2c(=O)cc(C(=O)N(Cc3ccc(C(C)(C)C)cc3)C3CCS(=O)(=O)C3)oc2c1 (stereo unspecified),i,nt,i,i,nt,i,nt,
CCOc1ccccc1/C=C(\NC(=O)c1ccccc1)C(=O)NCCC(=O)O,i,i,i,i,i,i,nt,RECQ1 inh conf=i;RECQ1 ADP FP=i
O=[N+]([O-])c1ccc(O/N=[N+](\[O-])N2CCCC2)c([N+](=O)[O-])c1,nt,nt,nt,i,nt,nt,nt,
CCc1nnc(NS(=O)(=O)c2ccc(NC(=S)NC(=O)c3ccccc3)cc2)s1,i,i,i,i,i,i,nt,
CS(=O)(=O)N1CCN(/[N+]([O-])=N/Oc2ccc([N+](=O)[O-])cc2[N+](=O)[O-])CC1 (tested in a mixture with another compound),nt,nt,nt,i,nt,nt,nt,
O=c1cc(CSc2ccc(Cl)cc2)[nH]c2[nH]n(-c3ccccc3)c(=O)c12,i,i,i,i,?,i,i,
COc1ccc(OC)c2c1C(=O)c1ccccc1C2=O,i,?,i,?,i,i,nt,
Cc1cccc(N2CCN(S(=O)(=O)c3ccc4c(c3)C(C(C)C)C(=O)N4)CC2)c1C (stereo unspecified),i,nt,i,i,nt,i,nt,
CC(=O)c1cccc(N(C(=O)c2cnccn2)C(C(=O)NCc2ccccc2)c2ccco2)c1 (stereo unspecified),i,i,i,i,40µM,i,i,
O=C(O)CCSc1nnc(COc2ccc([N+](=O)[O-])cc2)n1-c1ccccc1,i,i,i,i,i,i,nt,RECQ1 inh conf=i;RECQ1 ADP FP=i
